Assay results: ChEMBL document CHEMBL3433997, “St. Jude Leishmania screening dataset” (2016)

Columns and labels:
Type in all cases: functional
[1] = target: Solute carrier family 2, facilitated glucose transporter member 1 (Homo sapiens) (UniProt P11166); test: ST_JUDE_LEISH: Cytotoxicity at 2uM final concentration against transgenic Leishmania Mexicana promastigotes LmGLUT1 that are glucose transport deficient and complemented with the human glucose transporter GLUT1. Activity is measured by DNA content using SYBR green in vitro
Chain of Solute carrier family 2, facilitated glucose transporter member 1 (Homo sapiens) (P11166 whole entry): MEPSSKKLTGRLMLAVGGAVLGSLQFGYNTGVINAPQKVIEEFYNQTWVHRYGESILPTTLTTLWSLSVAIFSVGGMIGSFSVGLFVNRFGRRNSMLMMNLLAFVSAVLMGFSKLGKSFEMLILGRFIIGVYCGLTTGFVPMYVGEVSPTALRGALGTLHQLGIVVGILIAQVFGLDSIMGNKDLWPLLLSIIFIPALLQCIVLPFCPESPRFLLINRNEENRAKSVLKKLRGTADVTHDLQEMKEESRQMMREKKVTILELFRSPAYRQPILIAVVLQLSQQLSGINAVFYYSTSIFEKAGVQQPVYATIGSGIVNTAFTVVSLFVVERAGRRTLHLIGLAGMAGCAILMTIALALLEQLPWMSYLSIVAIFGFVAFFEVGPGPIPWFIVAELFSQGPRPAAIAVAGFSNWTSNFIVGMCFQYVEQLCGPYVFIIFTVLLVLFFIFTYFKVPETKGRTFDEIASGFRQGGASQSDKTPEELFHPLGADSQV

[2] = target: Hexose transporter 1 (Plasmodium falciparum) (UniProt O97467); test: ST_JUDE_LEISH: Cytotoxicity at 2uM final concentration against transgenic Leishmania Mexicana promastigotes LmPfHT that are glucose transport deficient and complemented with the Plasmodium falciparum hexose transporter. Activity is measured by DNA content using SYBR green in vitro
[3] = target: Glucose transporter (Leishmania mexicana) (UniProt O61059); test: ST_JUDE_LEISH: Cytotoxicity at 2uM final concentration against transgenic Leishmania Mexicana promastigotes LmGT2 that are glucose transport deficient and complemented with the L. Mexicana glucose transporter 2. Activity is measured by DNA content using SYBR green in vitro

Row | Compound | inhibition [1] [%] | inhibition [2] [%] | inhibition [3] [%]
1 | O=C(NC1CCCC1)c1ccc(N2CCC(NCc3cc4cc(Cl)ccc4[nH]3)CC2)cc1 | 2.79 | 3.34 | 2.98
2 | CC(=O)OCCN1C(=O)c2ccc3c4c(ccc(c24)C1=O)C(=O)N(CCOC(C)=O)C3=O | 3.05 | 2.04 | 0.78
3 | COCCNc1nc(N2CCC(CNC(=O)c3ccc(-c4ccc(C(=O)N(C)C)cc4C)cc3)CC2)nc2cc(OC)c(OC)cc12 | -0.42 | 1.09 | 1.17
4 | Oc1c(Cl)cc(-c2ccccc2)cc1CNC1CCCCC1 | 2.63 | 1.84 | 0.52
5 | CC(C)C[C@H](NC(=O)c1cc2ccccc2s1)C(=O)N[C@H]1CCN(Cc2ccc(OCCN3CCNCC3)c3ccccc23)C1 | -0.59 | -2.98 | 0.51
6 | O=C(Nc1cccc(-c2cc(-c3c(Cl)cccc3Cl)no2)c1)c1cnc2ccccc2c1 | 11.8 | 9.35 | 6.2
7 | O=C(NC1CCN(Cc2ccccc2)CC1)c1ccc(-c2nc3cc(F)c(F)cc3[nH]2)s1 | 3.16 | 3.84 | 5.72
8 | CC(C)Sc1nc(-c2ccccc2)nc2c1COC(C)(C)C2 | -2.07 | -2.02 | -4.12
9 | Clc1ccc(CNc2ccnc(NCc3ccc4c(c3)OCCCO4)n2)c(Cl)c1 | 4.44 | 5.76 | 3.69
10 | O=C(NCCCN1CCOCC1)c1csc(Nc2ccc(Cl)c(Cl)c2)n1 | 0.69 | 0.58 | 0.12
11 | CCOc1c(OC)ccc2c1CCN(CCN1CCC(CNC(=O)c3ccc(-c4ccc(C#N)cc4)cc3)CC1)C2 | -1.08 | -0.26 | 1.45
12 | CCCN(Cc1nnc(-c2cccs2)o1)C(=O)CSc1nnnn1-c1ccc(C)c(C)c1 | 12.1 | 11.8 | 9.19
